ChEMBL document CHEMBL3988442, “University of Dundee, Small-Polar-MMV Screening Library” (2021)
The campaign covered roughly 67,000 compounds. About 300 (0.45%) showed an effect of 50% or more. The sample as a whole holds a higher share of strong results than the screen did.

What follows are molecules tested against Polyketide synthase Pks13 (Mycobacterium tuberculosis (strain ATCC 25618 / H37Rv)) (UniProt I6X8D2) (assay: Mycobacterium tuberculosis Polyketide synthase 13 Thioesterase (PKS13)). Details: 30 µM.
Format: functional
Set-up: scale not given: in the data most compounds retested in dose-response had high values

Polyketide synthase Pks13 (Mycobacterium tuberculosis (strain ATCC 25618 / H37Rv)), sequence (I6X8D2 whole entry): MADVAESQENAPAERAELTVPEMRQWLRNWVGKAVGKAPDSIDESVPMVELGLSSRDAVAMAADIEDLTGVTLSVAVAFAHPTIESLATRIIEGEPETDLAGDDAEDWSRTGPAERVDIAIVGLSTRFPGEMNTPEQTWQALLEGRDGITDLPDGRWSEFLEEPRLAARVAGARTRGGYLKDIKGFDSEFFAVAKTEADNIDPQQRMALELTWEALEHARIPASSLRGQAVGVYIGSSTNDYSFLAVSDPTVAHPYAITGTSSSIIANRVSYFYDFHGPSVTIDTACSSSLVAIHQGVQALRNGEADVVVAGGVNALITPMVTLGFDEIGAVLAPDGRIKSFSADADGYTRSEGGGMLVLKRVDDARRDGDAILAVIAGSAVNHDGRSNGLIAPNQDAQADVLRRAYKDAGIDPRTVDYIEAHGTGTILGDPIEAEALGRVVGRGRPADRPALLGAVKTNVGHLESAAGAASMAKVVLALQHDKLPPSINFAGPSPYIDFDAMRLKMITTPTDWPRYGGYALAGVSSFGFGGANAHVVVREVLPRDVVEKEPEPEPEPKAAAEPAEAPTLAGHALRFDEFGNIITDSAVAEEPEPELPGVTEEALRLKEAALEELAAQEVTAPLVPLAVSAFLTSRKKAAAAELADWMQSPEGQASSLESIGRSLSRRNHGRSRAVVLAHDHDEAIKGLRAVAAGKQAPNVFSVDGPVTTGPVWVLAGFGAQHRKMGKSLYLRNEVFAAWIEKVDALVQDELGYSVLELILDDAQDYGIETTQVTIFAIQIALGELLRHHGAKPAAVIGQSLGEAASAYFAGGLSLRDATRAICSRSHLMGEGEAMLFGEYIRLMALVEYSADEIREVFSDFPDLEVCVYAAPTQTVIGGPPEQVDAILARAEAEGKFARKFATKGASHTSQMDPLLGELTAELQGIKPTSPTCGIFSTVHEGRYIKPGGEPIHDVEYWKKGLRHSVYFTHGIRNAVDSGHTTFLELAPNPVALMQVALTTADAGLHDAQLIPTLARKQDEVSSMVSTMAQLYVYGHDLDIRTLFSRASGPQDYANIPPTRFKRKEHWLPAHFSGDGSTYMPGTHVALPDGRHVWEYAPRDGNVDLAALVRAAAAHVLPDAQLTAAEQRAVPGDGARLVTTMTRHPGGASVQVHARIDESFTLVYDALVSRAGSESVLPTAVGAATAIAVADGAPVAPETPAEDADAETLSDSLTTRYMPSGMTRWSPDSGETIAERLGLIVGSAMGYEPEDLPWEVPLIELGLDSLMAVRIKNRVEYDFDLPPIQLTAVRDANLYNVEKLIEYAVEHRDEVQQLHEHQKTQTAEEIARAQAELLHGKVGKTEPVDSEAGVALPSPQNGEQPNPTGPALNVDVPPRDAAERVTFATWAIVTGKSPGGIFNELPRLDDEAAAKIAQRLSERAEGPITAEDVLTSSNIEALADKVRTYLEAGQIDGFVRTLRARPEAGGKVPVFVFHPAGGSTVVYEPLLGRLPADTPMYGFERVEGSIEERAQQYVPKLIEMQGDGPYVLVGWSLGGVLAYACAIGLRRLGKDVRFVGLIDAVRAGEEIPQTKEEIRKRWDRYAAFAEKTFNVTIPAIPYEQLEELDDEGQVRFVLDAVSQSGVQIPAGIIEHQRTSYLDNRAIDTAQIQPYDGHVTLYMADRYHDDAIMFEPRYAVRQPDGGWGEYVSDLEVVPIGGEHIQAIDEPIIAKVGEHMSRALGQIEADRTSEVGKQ

| Structure (SMILES) | Percent Effect [%] |
| --- | --- |
| CC(=O)N1[C@H](Cn2cncn2)C[C@@H]2CN(C(=O)NC3CC3)CC[C@@H]21 | 12.2 |
| Cn1nc(-c2ccccc2)cc1[C@H]1CN2CC[C@H]1C[C@@H]2CNS(C)(=O)=O | -32.5 |
| Cc1noc([C@H]2C[C@H]3CN(C(=O)Cc4ccsc4)CC[C@H]3O2)n1 | -10.9 |
| O=C(c1ccc(-n2cncn2)cc1)N1CCN(c2cnccn2)CC1 | -11.1 |
| CCOc1cc(/C=C/c2ncc(C(=O)O)s2)cc(Br)c1O | 59.8 |
| Cc1ccc(NC(=O)c2nc3c(s2)CCCN3C(=O)C2CC2)cn1 | 56.3 |
| COc1cccc(N2CCN(C(=O)C(O)c3cccc(Cl)c3)CC2=O)c1 (stereo unspecified) | -13.9 |
| CN(C)[C@@H]1CN(C(=O)Cc2cccs2)[C@@H]2CCCO[C@H]12 | -8.31 |
| Cc1cc(NCCO)nc(-c2ccccc2O)n1 | 19.7 |
| CCCN1CCN(C(=O)c2cnccn2)[C@H]2CS(=O)(=O)C[C@H]21 | -4.16 |
| CNC(=O)c1cc2c(nc1NCC1CC1)CCN(S(=O)(=O)C1CC1)CC2 | -32.9 |
| CCCn1ncc(CN2C[C@@H]3CCCN3C[C@@H]2Cc2ccccc2)c1C | 21.5 |
| O=C(c1ccc(O)cc1)N1C[C@@H]2OCCN(c3ncccn3)[C@@H]2C1 | -11.4 |
| Cn1ccnc1CN1CCN(CC2CC2)[C@@H]2CS(=O)(=O)C[C@@H]21 | -9.98 |
| CCCc1ccc(CN2C[C@H]3C(=O)N(CC4CC4)C[C@@]3(C(=O)O)C2)o1 | -6.91 |
| CCC1=N[C@@]2(CC[C@@H]3CN(C(=O)Nc4ccccc4)C[C@@H]32)C(=O)N1C | 7.9 |
| COCC1CCN(C(=O)c2cc(-c3ccco3)nc3c(Cl)cccc23)C1 (stereo unspecified) | 66.3 |
| O=C(CO[C@@H]1CC[C@H]2[C@H]1OCCN2c1ncccn1)N1CCCC1 | -31.3 |
| Cc1cnc(N2CCC(c3ccncc3)CC2)nc1-c1ccnn1C | -33.3 |
| COCC(=O)N1C[C@H]2CNC[C@@]2(C(=O)NCc2cccc3[nH]ccc23)C1 | -18.7 |
| N#Cc1cccc(N2CCC(CO)(CCCc3ccccc3)CC2)n1 | 67.6 |
| CCOc1cccc(NS(=O)(=O)c2cc(C)c(C(=O)O)s2)c1 | 33.3 |
| Cc1cccc(OC2CCN(c3nccnc3C#N)CC2)n1 | 85.3 |
| CN(C)C(=O)CO[C@@H]1CC[C@H]2[C@H]1OCCN2C(=O)C1CCOCC1 | -1.73 |

| Structure (SMILES) | Percent Effect [%] |
| --- | --- |
| COCCc1noc(-c2cn(CCc3ccccc3)nn2)n1 | 62.2 |
| Cc1noc(CNc2ccc(CC(=O)N3CCSCC3)cc2)n1 | 70.3 |
| O=c1c(-c2ccnc(N3CCC[C@H]3CO)n2)cnc2sccn12 | 47.6 |
| Cc1ccc(S(=O)(=O)n2ccn(C(=O)COc3ccccc3)c2=O)cc1 | -1 |
| Cc1cc(C)n(-c2nc(C(=O)NCCS(=O)(=O)N3CCCCC3)cs2)n1 | 16 |
| CC(C)CNC(=O)c1cc(C2CC2)nc2c1c(C1CCCN1)nn2C (stereo unspecified) | -19.7 |
| Cn1cc(CN2C[C@@H](NC(=O)c3cscn3)[C@H]3OCCC[C@H]32)cn1 | -41.4 |
| Cc1ccc2nc(C(=O)N(C)[C@@H]3CC[C@@H](N4CCCC4)[C@@H]3O)cn2c1 | 61.6 |
| COCCN1CCc2cc(C(=O)NCC3CC3)c(NC(C)C)nc2CC1 | 68.2 |
| COc1ccccc1N1CCC(CNS(=O)(=O)c2c(C)nn(C)c2C)C1 (stereo unspecified) | 0.665 |
| COc1cccc(-c2noc(-c3ccc(NCC(C)O)nc3)n2)c1OC (stereo unspecified) | 30.5 |
| Cc1noc(C)c1CN1C(=O)[C@H]2CC[C@@H]1CN(Cc1cscn1)C2 | 7.07 |
| O=C1CC(NCc2cnc(C3CCCCC3)nc2)CN1c1ccccc1 (stereo unspecified) | -18 |
| CCN(CC)C(=O)c1ccc(CNc2cncc(-n3cccn3)n2)cc1 | -7.79 |
| CC1(C)O[C@@](C)([C@H]2CC3(CCN(c4cnccn4)CC3)CO2)CC[C@@H]1O | -3.99 |
| Cc1cc(C)n(-c2cncc(NCCNC(=O)c3cccnc3)n2)n1 | 2.44 |
| Cc1ccc(N2CC[C@H]3O[C@H](C(=O)NCc4ccco4)CC[C@H]32)nn1 | -3.57 |
| Cc1cc(S(=O)(=O)Nc2cccc(I)c2)sc1C(=O)O | 70 |
| COCCS(=O)(=O)NCC(C)c1cccc(C)c1 (stereo unspecified) | -20.8 |
| Cc1cccc(CN2CC[C@H]3[C@H]2CCN3C(=O)c2cnn(C)c2)n1 | 3.27 |
| CCn1c(Cn2cncn2)nnc1C1CCN(C[C@H]2[C@@H]3CNC[C@@H]32)CC1 | -3.59 |
| CC(=O)NC(C)C(=O)Nc1ccc(OCc2cccc(F)c2)cc1C (stereo unspecified) | -35.8 |
| COC(=O)CNC(=O)c1nc(Cl)sc1C(C)C | -1.24 |
| Cc1nc(O)cc(CNC(=O)CC[C@@H]2CCCN3CCCC[C@H]23)n1 | -2.37 |

| Structure (SMILES) | Percent Effect [%] |
| --- | --- |
| CCN1CCN(C(=O)c2cnc3c(cnn3C3CCCC3)c2)CC1 | 2.83 |
| O=C(c1cn2ccsc2n1)N1CCN(CC2CC2)[C@@H]2CS(=O)(=O)C[C@@H]21 | -4.84 |
| CC(C)c1nccc([C@@H]2C[C@@H]3CCN(Cc4ccco4)C[C@H]3O2)n1 | -17.2 |
| Nc1nccc(N2CCCC(CO)(CCOc3ccccc3)C2)n1 (stereo unspecified) | -23.1 |
| Cc1cccc(COc2ccc(NC(=O)C(C)NC(N)=O)c(C)c2)c1 (stereo unspecified) | 53 |
| COCCc1noc(-c2cn(Cc3ccc(OC)cc3)nn2)n1 | -2.84 |
| Cc1ccc(N2CC[C@H]3OCC[C@@]3(C(=O)NCC3CC3)C2)nn1 | -16.8 |
| O=C([C@@H]1COC[C@H]2CN(c3ccncn3)C[C@H]21)N1CCCCO1 | -30 |
| O=C(c1cnccn1)N1CC[C@H]2C[C@@H](c3ccncn3)O[C@@H]2C1 | -4.56 |
| CCOCC1CCCN(C(=O)NCc2ccc(-c3ccn[nH]3)cc2)C1 (stereo unspecified) | 56.4 |
| CO[C@@H]1CCN(Cc2cnn(C)c2)[C@@H]2CN(Cc3ccco3)C[C@@H]21 | -33 |
| CC(=O)N1C[C@@H](c2ccsc2)[C@@H]2CN(CC3CCCCC3)CC[C@@H]21 | 18 |
| COCCNC(=O)c1cc(-c2cc[nH]n2)n2ccccc12 | 47.6 |
| CC(=O)N1CCC(NC(=O)c2cc(Cl)ccc2O)CC1 | 95.8 |
| O=C(C1CC(F)(F)C1)N1C[C@@H]2CN(Cc3ccoc3)CCO[C@@H]2C1 | -7.81 |
| O=C(c1ccco1)N1CC[C@@H]2O[C@H](COCCN3CCCC3)CC[C@@H]21 | -19.5 |
| Cn1ccc(C(=O)NC2CCN(c3ncccn3)CC2)cc1=O | 71.3 |
| O=c1[nH]c(NCCO)nc2c1C1(CCCCC1)Cc1ccccc1-2 | -23 |
| COCCN(C)CC(=O)N1C[C@H]2CC[C@@H]1CN(C(=O)c1ccncc1)C2 | -9.17 |
| CC(C)c1noc(CC[C@@H]2CCCN3CCCC[C@H]23)n1 | -17.9 |
| CCN1C(=O)C[C@@H]2[C@@H]1CCN2S(=O)(=O)c1ccc(OC)cc1 | -42.1 |
| CNc1cncc(C2CCCN2c2cc(C)ncn2)n1 (stereo unspecified) | 55 |
| CSc1ccc2cc(CN(C)CCCN(C)C)c(=O)[nH]c2c1 | 6.22 |
